CYP2C19 activ: increases human CYP2C19 enzyme activity; 96,000 tested, under 10 active; AID 1025; P33261; recombinant CYP2C19, luciferin-H EGE luminescence; active compounds read high; 0 = fully inhibited enzyme, 1 = untreated enzyme; activation factor at 5 µM;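 active = activation factor of at least 2 at 5 µM in the primary screen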;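 also: 0 = wells with 2.5 mM tranylcypromine and 1 = vehicle-only wells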
CYP2C9 act: increases human cytochrome P450 2C9 activity; P11712; recombinant CYP2C9, luciferin-H conversion, luminescence; active compounds read high; factor 1 = untreated enzyme, 0 = blocked; activation factor at 5 µM; actives 1.4% (n = 96,000); AID 1024;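 active = activation factor of 2 or more for CYP2C9 at a 5 µM dose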;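 also: 0 = sulfaphenazole-blocked wells and 1 = vehicle-only wells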
CYP2C9 inh: inhibitors of human CYP2C9. inhibition, % at 5 µM. actives 20% (n = 96,000). CYP2C9 Supersomes, luciferin-H conversion, luminescence;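 active = blocking of liver enzyme CYP2C9 beyond about 50% at 5 µM, limit read from the data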
Mac1 fbg inh: blocks human CD11b/CD18 adhesion to fibrinogen | actives 0.54% (n = 93,000) | inhibition, % at 10 µM | AID 1497 | K562 CD11b/CD18 adhesion to fibrinogen, ATPlite luminescence; Mn2+ added to activate the integrin;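 active = primary inhibition of 50% or more at 10 µM, then 40% or more on retest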
Target sequence (P05107 whole entry, looked up, other chains not shown): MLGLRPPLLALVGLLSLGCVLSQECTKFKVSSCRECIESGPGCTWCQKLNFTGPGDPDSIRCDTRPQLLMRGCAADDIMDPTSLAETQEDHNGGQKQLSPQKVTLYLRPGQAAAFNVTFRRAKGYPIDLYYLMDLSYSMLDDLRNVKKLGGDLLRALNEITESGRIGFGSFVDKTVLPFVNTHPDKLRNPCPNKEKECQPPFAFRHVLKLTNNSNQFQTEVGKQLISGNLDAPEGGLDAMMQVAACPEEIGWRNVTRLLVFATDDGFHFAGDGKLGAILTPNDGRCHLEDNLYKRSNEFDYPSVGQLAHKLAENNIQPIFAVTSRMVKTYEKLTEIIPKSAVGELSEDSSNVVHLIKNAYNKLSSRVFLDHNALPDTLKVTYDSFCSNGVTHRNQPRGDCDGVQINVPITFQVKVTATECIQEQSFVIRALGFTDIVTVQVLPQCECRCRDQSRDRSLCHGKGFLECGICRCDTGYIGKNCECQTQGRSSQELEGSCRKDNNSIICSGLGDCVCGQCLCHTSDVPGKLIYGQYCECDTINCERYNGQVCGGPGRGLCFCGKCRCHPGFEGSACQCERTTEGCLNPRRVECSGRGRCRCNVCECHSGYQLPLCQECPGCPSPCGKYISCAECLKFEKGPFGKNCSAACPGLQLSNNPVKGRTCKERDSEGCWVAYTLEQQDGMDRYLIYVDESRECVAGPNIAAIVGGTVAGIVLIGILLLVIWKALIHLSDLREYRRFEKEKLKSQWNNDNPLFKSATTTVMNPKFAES
CYP2C19 inh: human CYP2C19 inhibition | P33261 | CYP2C19 Supersomes, luciferin-H EGE luminescence, 30 min | inhibition, % at 5 µM | actives 21% (n = 96,000) | AID 778;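 active = CYP2C19 inhibition above a set limit at 5 µM in the primary screen, cut at about 50% in these data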;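 also: plate controls were negative control wells for no effect and 2.5 mM tranylcypromine positive control for full effect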
CD11b adhes enh: enhancers of human CD11b/CD18 binding to fibrinogen; activation, % at 10 µM; K562 CD11b/CD18 adhesion to fibrinogen, ATPlite luminescence; P05107+P11215; AID 1499; actives 0.07% (n = 93,000);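 active = 10 µM primary screen giving 50% or more activity, confirmed by 40% or more on retest at that dose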
An asterisk follows results filed as active; . = no result shown. The list is not random: actives were taken first. Their share in the collection is about 28%.

SMILES	CYP2C19 activ	CYP2C9 act	CYP2C9 inh	Mac1 fbg inh	CYP2C19 inh	CD11b adhes enh
Cc1nn(-c2ccccc2)c2sc(-c3n[nH]c(=S)o3)cc12	1.1	0.3	66*	44	-6	-2
O=C(CSc1nccn1-c1ccc(F)cc1)Nc1ccc2c(c1)OCO2	0.5	0.7	32	.	52*	.
O=S(=O)(c1cccc2cccnc12)N(CCO)CCO	1.2	1.4	-36	1	-17	-3
CC(CCCC(C)(C)O)NCCO (centres undefined)	1	1	4	-6	2	-8
Cc1nc(-c2ccccc2)sc1-c1n[nH]c(=S)n1C	0.9	0.8	15	.	9	.
N#CC1=C2SCN(c3ccc(F)cc3)CN2C(=O)CC1c1cccc(F)c1 (centres undefined)	0.8	0.7	30	1	15	-2
CCOC(=O)c1c(NC(=O)c2noc3c2CCCC3)sc(C)c1C	1	0.9	7	-2	-2	0
CCOC(=O)Cc1csc(NC(=O)CSc2nnc(-n3nc(C)cc3C)c3ccccc23)n1	0.2	0.1	92*	7	79*	-6
CCSc1ccccc1C(=O)NCc1ccc2c(c1)OCO2	0	0.6	37	5	99*	-5
CCCCCc1ccc(S(=O)(=O)NCCc2ccncc2)cc1	0	0	97*	89	100*	-6
Cc1cccc(C(C)C)c1NC(=O)c1ccc(CN(c2ccccc2)S(=O)(=O)c2ccccc2)cc1	.	.	.	9	.	6
COc1ccc2cc3c(N)nn(C(=O)Cc4ccccc4OC)c3nc2c1	0.2	0.3	75*	18	78*	28
COc1ccc(C(=O)CSc2nnc(CNC(=O)c3ccc(OC)c(OC)c3)n2C)cc1	1.1	1	-2	-12	-5	1
COc1ccc(-c2cc(-c3cccs3)c(C#N)c(SCC(=O)NCc3ccccc3OC)n2)cc1	0.8	0.6	40	.	17	.
O=C(NCCO)c1ccc2nc(-c3ccco3)c(-c3ccco3)nc2c1	0.9	1	3	-12	10	-1
CCn1nc(NC(=O)c2ccncc2)c2cc3ccc(C)cc3nc21	0.4	0.4	60*	-9	63*	-1
O=C(Nc1ccc(C(F)(F)F)cc1)c1cc(S(=O)(=O)NCC2COc3ccccc3O2)ccc1F (centres undefined)	.	.	.	78	.	-5
O=C(Nc1ccc2c(c1)Cc1ccccc1-2)c1ccco1	0.9	0.9	9	-13	10	0
COc1ccccc1C(=O)Nc1cccc(NC(C)=O)c1	0.8	1	-1	-12	16	-4
CN(C)CCCN(CCCNC(=O)/C=N/O)Cc1ccccc1	.	.	.	11	.	3
C=CCSc1nnnn1-c1ccc(OC)cc1	0	0.3	66*	-6	98*	-1
CCC(C)NC(=O)NC(=O)N(C1CCCCC1)S(C)(=O)=O (centres undefined)	1	0.9	11	.	3	.
Cc1nnsc1NC(=O)OCCCl	1	1	0	4	-3	-6
Cc1cc(C)c(S(=O)(=O)NCCn2c(C)cc3ccccc32)c(C)c1	0.3	0.1	90*	-17	73*	5
CCNC(=S)NN(c1ccccc1)c1ccccc1	0	0.6	44	7	96*	-1
SMILES	CYP2C19 activ	CYP2C9 act	CYP2C9 inh	Mac1 fbg inh	CYP2C19 inh	CD11b adhes enh
Cc1cc(C)cc(NC(=O)c2nnn(Cc3cc(C)ccc3C)c2N)c1	0.7	0.3	68*	1	31	0
CCC(C)n1c(SCC(=O)NC(=O)Nc2ccc3c(c2)OCCO3)nc2ccccc2c1=O (centres undefined)	0.9	0.1	90*	8	12	2
NC(=O)Cc1ccc(Nc2nnc(-c3ccc(O)cc3)c3ccccc23)cc1	.	.	.	-4	.	-1
COc1ccc(NS(=O)(=O)c2cccc(C(=O)N/N=C(\C)c3ccc(-n4ccnc4)cc3)c2)cc1	0.1	0	99*	20	93*	22
CCOC(=O)c1ccc(NS(=O)(=O)c2cccc3nsnc23)cc1	0.6	0.2	78*	.	37	.
COc1ccc(Cn2c3nc4ccccc4nc3c3c(=O)n(Cc4ccco4)c(C)nc32)cc1	1	0.7	26	-12	0	55
COc1cccc(NC(=O)N2CCN(c3cccc(C)c3C)CC2)c1	0.8	2*	-102	7	18	5
Nc1nc2n(c1C(=O)c1ccccc1)CCC2	0.9	1.2	-16	-11	12	2
Cc1ccc(-c2nnc(SCC(=O)Nc3nc4c(s3)CCCC4)n2C)cc1	0.9	0.7	35	0	7	-1
CCC(C)(C)NC(=O)C(OC(=O)c1ccco1)c1ccccc1OC (centres undefined)	0.4	0.6	38	-9	64*	6
COc1ccc(N2CCN(c3oc(-c4ccccc4OC)nc3C#N)CC2)cc1	0.8	1	1	20	19	-4
Nc1c(NCc2ccccc2F)c(=O)[nH]c(=O)n1Cc1ccccc1	0.4	0.3	75*	-6	63*	-6
COc1ccc(C(=O)CSc2nnc(CNc3ccc(C)cc3C)n2Cc2ccco2)cc1	0.1	0.4	57*	9	88*	-2
CC(C)N1CC=C2C(C#N)=C(N)C(C#N)(C#N)C(c3ccccc3)C2C1 (centres undefined)	1	1	4	-40	3	7
O=C1OCCC1N1C(=O)c2ccccc2S1(=O)=O (centres undefined)	1.1	1	-2	-8	-8	-3
Cc1ccc(C(=O)NCCc2ccncc2)cc1	0.5	0.7	29	.	51*	.
Cc1cccc(NS(=O)(=O)c2cc(C(=O)NCCC3=CCCCC3)ccc2Cl)c1	0.7	0.3	68*	7	26	-6
CC1CCN(C(=O)CCCOc2cc(=O)n(C)c3ccccc23)CC1	0.5	1.3	-27	-25	50*	-2
CCOC(=O)CC(=O)CSc1nc(C)cc(-c2cccnc2)c1C#N	0.7	0.3	73*	-8	28	1
CCOC(=O)c1oc2ccccc2c1NC(=O)c1ccc(Cl)s1	1.1	1	2	-20	-7	2
C=CCn1c(O)c(CN2CCOCC2)c(C)c(C#N)c1=O	1	0.9	8	-9	-1	-2
Cn1c(=O)c2c(nc(NCc3ccc4c(c3)OCO4)n2Cc2ccccc2Cl)n(C)c1=O	1	1	1	-48	1	9

Screening data as filed in PubChem.
